Experimental data published in PubChem BioAssay (Tox21).
Inconclusive results are not listed. The source made the active and inactive calls. Unless noted, the call rests on the fitted dose curve.

What was measured:
[1] = Nuclear factor erythroid 2-related factor 2/antioxidant responsive element (Nrf2/ARE) small molecule agonists: qHTS cell viability counter screen in human keratinocytes (AID 1919968; active means well fitted curve in the direction sought with a large enough effect in the repeat runs; an effect the other way counts as inactive or inconclusive; further: nearly all actives have a fitted effect of over 55% in size)
Method in brief: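 KeratinoSens HaCaT cells, 1,500/well, preincubated 5 h, then exposed to compounds in DMSO for 23 h at 37 C/5% CO2. Viability read as CellTiter-Fluor fluorescence after 1 h, in the same wells as the ARE-luciferase read.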

[2] = Nuclear factor erythroid 2-related factor 2/antioxidant responsive element (Nrf2/ARE) small molecule agonists: luciferase reporter gene qHTS assay in human keratinocytes (AID 1919969); further: nearly all actives have a fitted effect of over 35% in size; further: potency means the concentration at half of the fitted maximal effect
[3] = target: Gonadotropin-releasing hormone receptor (Homo sapiens) (UniProt P30968); assay: Human gonadotropin-releasing hormone receptor (GnRHR) small molecule agonists, calcium flux assay in GnRHR-HEK293 cells (AID 1920063); further: nearly all actives have a fitted effect of over 35% in size
Method in brief: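 HEK293 cells stably expressing human GnRHR were dye-loaded for 1 h at 37 C. Compound was added in agonist mode and fluorescence (Ex/Em 480/540) recorded kinetically for 3 min. Fifteen concentrations, triplicates.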

[4] = target: KiSS-1 receptor (Homo sapiens) (UniProt Q969F8); assay: Human kisspeptin (KISS1R) small molecule agonists, calcium flux assay in KISS1R-HEK293 cells (AID 1920064; active means well fitted curve in the direction sought with a large enough effect in the repeat runs; an effect the other way counts as inactive or inconclusive)
Method in brief: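 HEK293 cells stably expressing human KISS1R were loaded with calcium dye for 1 h at 37 C, then given compound; fluorescence (Ex/Em 480/540) was read kinetically for 3 min. Fifteen concentrations, triplicate.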

[5] = G protein-coupled receptor (GPCR) small molecule agonists, calcium flux assay: HEK293 wild type cell line counter screen (AID 1920065)
Method in brief: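 Wild-type HEK293 cells plated 18 h, loaded with calcium dye 1 h at 37 C, then compounds added in agonist mode (ATP as positive control). Kinetic fluorescence Ex/Em 480/540 recorded 3 min at 1 sec intervals; 15 concentrations, triplicate.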

[6] = p53 small molecule agonists, cell-based qHTS assay with human liver microsomes (AID 1963577)
Method in brief: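 p53RE-bla reporter cells were pre-incubated 5 h at 37 C, then treated with compounds plus human liver microsomes (0.5 mg/mL final) and NADPH (0.5 mg/mL final) for 16 h at 37 C. Beta-lactamase activity was read by LiveBLAzer fluorescence after 2 h at room temperature.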

[7] = p53 small molecule agonists, cell-based qHTS assay with rat liver microsomes (AID 1963578)
Method in brief: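 p53RE-bla cells were exposed to compounds together with rat liver microsomes (0.5 mg/mL final) and NADPH (0.5 mg/mL final) for 16 h at 37 C, then read by LiveBLAzer beta-lactamase fluorescence after 2 h at room temperature.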

[8] = p53 small molecule agonists, cell-based qHTS assay with human liver microsomes: qHTS cell viability counter screen (AID 1963579); further: nearly all actives have a fitted effect of over 45% in size
Method in brief: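 p53RE-bla cells (4,000/well) were pre-incubated 5 h at 37 C, then given compounds in DMSO plus human liver microsomes (0.5 mg/mL final) and NADPH (0.5 mg/mL final) for 16 h at 37 C. Viability was read by CellTiter-Glo luminescence.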

[9] = p53 small molecule agonists, cell-based qHTS assay: qHTS cell viability counter screen (AID 1963581); further: nearly all actives have a fitted effect of over 45% in size
Method in brief: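 p53RE-bla HCT-116 cells, compounds added 5 h after plating and incubated 16 h at 37 C. Cytotoxicity measured in the same wells as intracellular ATP by CellTiter-Glo luminescence after 30 min at room temperature.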

[10] = p53 small molecule agonists, cell-based qHTS assay (AID 1963582; active means well fitted activation curve with a large enough effect in the signal ratio in the repeat runs, not every such curve was filed as active; the % refers to the signal ratio)
Method in brief: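 p53RE-bla reporter cells, compounds added in DMSO after 5 h plating, incubated 16 h at 37 C. Beta-lactamase read via 2 h room-temperature LiveBLAzer B/G FRET substrate, fluorescence intensity.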

[11] = target: 5-hydroxytryptamine receptor 2A (Homo sapiens) (UniProt P28223); assay: 5-hydroxytryptamine receptor 2A (HTR2A) small molecule antagonists, cell-based qHTS assay (AID 1963586); further: nearly all actives have a fitted effect of over 45% in size
Method in brief: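 Antagonist-mode intracellular calcium assay: DOI (4 nM) added after 5 min compound pre-incubation at room temperature to dye-loaded HTR2A-CHO cells. Fluorescence followed for 3 min, sampled every second.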

[12] = target: 5-hydroxytryptamine receptor 2A (Homo sapiens) (UniProt P28223); assay: 5-hydroxytryptamine receptor 2A (HTR2A) small molecule agonists, cell-based qHTS assay (AID 1963587); further: nearly all actives have a fitted effect of over 30% in size
Method in brief: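 CHO cells stably expressing human HTR2A, plated 18 h, loaded with calcium dye 1 h at 37 C. Agonist mode: compounds added and intracellular calcium fluorescence recorded kinetically for 2 min at 1 sec intervals.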

[13] = target: Muscarinic acetylcholine receptor M1 (Homo sapiens) (UniProt P11229); assay: Cholinergic receptor muscarinic 1 (CHRM1) small molecule antagonists, cell-based qHTS assay (AID 1963588); further: nearly all actives have a fitted effect of over 40% in size
Method in brief: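 CHRM1-CHO calcium-flux assay, antagonist mode. Cells were seeded 18 h, dye-loaded 1 h at 37 C and given compound for 5 min at RT, then acetylcholine was added at 50nM. FDSS fluorescence was read 3 min; 15 concentrations, three runs.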

[14] = target: Muscarinic acetylcholine receptor M1 (Homo sapiens) (UniProt P11229); assay: Cholinergic receptor muscarinic 1 (CHRM1) small molecule agonists, cell-based qHTS assay (AID 1963589); further: nearly all actives have a fitted effect of over 35% in size
Method in brief: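 CHO cells stably expressing human CHRM1 were loaded with calcium dye for 1 h at 37 C, then compound was added in agonist mode. Intracellular calcium fluorescence was followed kinetically at 1 s intervals. Fifteen concentrations were tested in three independent runs.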

[15] = cAMP Responsive Elements (CRE) small molecule agonists, cell-based qHTS assay (AID 1963590)
Method in brief: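 CRE-bla HEK 293T cells, 2,000/well in DMEM with 10% dialyzed FBS and 25 mM HEPES, pre-incubated 18 h at 37 C, then exposed to compound 3 h at 37 C. Beta-lactamase reporter read with LiveBLAzer B/G FRET substrate after 2 h at room temperature.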

[16] = cAMP Responsive Elements (CRE) small molecule antagonists, cell-based qHTS assay (AID 1963591; active means well fitted inhibition curve with a large enough effect in the signal ratio in the repeat runs, not every such curve was filed as active; the % refers to the signal ratio)
Method in brief: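 CRE-bla HEK293T cells plated 18 h, then given compound plus NKH477 at 0.25 uM final for 3 h at 37C. Beta-lactamase reporter read with LiveBLAzer B/G FRET substrate after 2 h at room temperature.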

[17] = target: Beta-2 adrenergic receptor (Homo sapiens) (UniProt P07550); assay: Adrenergic beta2 receptor (ADRB2) small molecule antagonists, cell-based qHTS assay (AID 1963592); further: series mostly up to about 92 µM; nearly all actives have a fitted effect of over 50% in size
Method in brief: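 Cells (CHO, stable ADRB2 overexpression) incubated 18-20hr at 37C; compounds added from DMSO; agonist mix (1nM isoproterenol, 100uM IBMX, 25uM Ro-20-1724) added; 0.5hr RT; d2-cAMP and anti-cAMP-cryptate added; 1hr RT; 665/615 nm read.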

[18] = target: Beta-2 adrenergic receptor (Homo sapiens) (UniProt P07550); assay: Adrenergic beta2 receptor (ADRB2) small molecule agonists, cell-based qHTS assay (AID 1963593);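 further: CHO cells stably overexpressing human ADRB2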
Method in brief: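 CHO cells stably over-expressing ADRB2 were plated overnight at 37C, then dosed with compounds plus a stimulation mix containing 100uM IBMX and 25uM Ro-20-1724 for 0.5hr at room temperature. cAMP was measured by HTRF competition, 1hr.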

[19] = target: D(2) dopamine receptor (Homo sapiens) (UniProt P14416); assay: Dopamine D2 receptor (DRD2) small molecule agonists, cell-based qHTS assay (AID 1963594); further: nearly all actives have a fitted effect of over 35% in size
Method in brief: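 HEK293 cells stably expressing human DRD2, pre-treated with PDE inhibitor Ro20-1724 (0.1 mM final) and compound 10 min at room temperature, then stimulated with NKH477 (200nM […]) for 30 min. cAMP read by HTRF (665/620 nm).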

[20] = target: D(2) dopamine receptor (Homo sapiens) (UniProt P14416); assay: Dopamine D2 receptor (DRD2) small molecule antagonists, cell-based qHTS assay (AID 1963595; active means well fitted inhibition curve with a large enough effect in the signal ratio in the repeat runs, with a control signal flat; the % refers to the signal ratio)
Method in brief: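 Antagonist mode in DRD2-HEK293 cells: after compound addition with 0.1 mM Ro20-1724, cells received quinpirole (12 nM) and NKH477 (200 nM) for 30 min at room temperature; HTRF cAMP read after 1 h detection.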

Measured: Potency

Chain of Muscarinic acetylcholine receptor M1 (Homo sapiens) (P11229 whole entry, looked up): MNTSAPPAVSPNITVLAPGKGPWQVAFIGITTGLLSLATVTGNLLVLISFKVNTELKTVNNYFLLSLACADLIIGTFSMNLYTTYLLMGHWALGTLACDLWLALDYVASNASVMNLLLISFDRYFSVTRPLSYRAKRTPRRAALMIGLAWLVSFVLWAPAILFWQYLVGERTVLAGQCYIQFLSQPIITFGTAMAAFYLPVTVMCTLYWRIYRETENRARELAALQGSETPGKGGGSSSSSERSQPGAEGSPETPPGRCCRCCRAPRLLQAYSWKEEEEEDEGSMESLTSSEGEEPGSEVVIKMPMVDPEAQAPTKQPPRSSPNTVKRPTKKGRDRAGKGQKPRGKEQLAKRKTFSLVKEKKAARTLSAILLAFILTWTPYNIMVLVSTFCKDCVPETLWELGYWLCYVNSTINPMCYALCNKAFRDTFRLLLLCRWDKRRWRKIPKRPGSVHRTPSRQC
Chain of Gonadotropin-releasing hormone receptor (Homo sapiens) (P30968 whole entry, looked up): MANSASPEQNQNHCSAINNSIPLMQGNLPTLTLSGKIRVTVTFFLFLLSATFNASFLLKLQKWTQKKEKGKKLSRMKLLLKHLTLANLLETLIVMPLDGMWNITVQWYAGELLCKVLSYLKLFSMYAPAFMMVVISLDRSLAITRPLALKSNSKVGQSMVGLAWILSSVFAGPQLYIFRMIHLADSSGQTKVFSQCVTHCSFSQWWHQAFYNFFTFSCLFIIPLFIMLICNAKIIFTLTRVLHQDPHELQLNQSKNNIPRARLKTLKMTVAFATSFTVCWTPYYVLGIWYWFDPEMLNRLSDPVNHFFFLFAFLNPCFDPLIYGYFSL
Chain of KiSS-1 receptor (Homo sapiens) (Q969F8 whole entry, looked up): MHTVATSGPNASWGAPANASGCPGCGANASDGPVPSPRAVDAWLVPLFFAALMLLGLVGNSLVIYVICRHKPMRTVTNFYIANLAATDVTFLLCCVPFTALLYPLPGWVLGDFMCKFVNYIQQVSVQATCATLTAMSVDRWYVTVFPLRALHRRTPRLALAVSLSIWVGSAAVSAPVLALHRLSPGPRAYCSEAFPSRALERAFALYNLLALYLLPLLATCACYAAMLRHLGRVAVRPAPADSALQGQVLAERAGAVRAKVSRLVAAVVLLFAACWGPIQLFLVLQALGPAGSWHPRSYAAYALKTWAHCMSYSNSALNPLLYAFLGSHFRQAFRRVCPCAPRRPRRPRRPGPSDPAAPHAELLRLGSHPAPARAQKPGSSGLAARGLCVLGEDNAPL
Chain of Beta-2 adrenergic receptor (Homo sapiens) (P07550 whole entry, looked up): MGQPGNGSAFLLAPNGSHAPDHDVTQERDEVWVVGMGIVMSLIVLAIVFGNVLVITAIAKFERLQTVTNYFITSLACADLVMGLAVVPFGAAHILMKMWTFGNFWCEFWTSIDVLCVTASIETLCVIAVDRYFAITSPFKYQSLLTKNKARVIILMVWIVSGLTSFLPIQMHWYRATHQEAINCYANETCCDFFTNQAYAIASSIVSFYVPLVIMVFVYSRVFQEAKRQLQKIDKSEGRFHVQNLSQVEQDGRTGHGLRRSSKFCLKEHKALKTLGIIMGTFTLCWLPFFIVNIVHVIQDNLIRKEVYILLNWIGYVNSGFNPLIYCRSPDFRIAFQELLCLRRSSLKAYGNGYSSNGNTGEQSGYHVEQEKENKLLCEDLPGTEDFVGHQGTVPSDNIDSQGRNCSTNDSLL
Chain of 5-hydroxytryptamine receptor 2A (Homo sapiens) (P28223 whole entry, looked up): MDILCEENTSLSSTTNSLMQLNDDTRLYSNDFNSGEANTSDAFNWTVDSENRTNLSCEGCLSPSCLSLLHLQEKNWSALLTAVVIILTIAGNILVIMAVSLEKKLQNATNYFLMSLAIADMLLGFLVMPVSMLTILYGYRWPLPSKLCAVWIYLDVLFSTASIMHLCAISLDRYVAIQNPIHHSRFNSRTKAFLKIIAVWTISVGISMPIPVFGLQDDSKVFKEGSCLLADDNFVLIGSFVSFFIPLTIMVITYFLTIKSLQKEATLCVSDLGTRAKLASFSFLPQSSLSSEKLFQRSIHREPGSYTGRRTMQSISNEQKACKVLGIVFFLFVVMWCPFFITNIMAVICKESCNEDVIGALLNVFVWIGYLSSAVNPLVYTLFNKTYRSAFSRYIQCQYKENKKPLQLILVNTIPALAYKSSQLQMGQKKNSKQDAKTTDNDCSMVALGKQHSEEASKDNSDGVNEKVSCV
Chain of D(2) dopamine receptor (Homo sapiens) (P14416 whole entry, looked up): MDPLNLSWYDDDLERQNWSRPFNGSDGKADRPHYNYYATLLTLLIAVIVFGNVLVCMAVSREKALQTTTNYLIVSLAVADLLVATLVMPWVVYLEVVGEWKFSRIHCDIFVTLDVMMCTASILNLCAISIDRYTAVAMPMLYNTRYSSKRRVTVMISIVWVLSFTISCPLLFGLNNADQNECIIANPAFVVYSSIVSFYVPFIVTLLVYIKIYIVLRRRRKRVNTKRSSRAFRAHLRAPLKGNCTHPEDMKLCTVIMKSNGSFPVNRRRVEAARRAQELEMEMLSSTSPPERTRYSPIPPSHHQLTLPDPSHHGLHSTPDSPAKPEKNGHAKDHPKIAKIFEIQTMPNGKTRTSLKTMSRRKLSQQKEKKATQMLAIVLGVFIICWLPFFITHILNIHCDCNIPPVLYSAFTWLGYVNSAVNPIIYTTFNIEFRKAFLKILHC

CC(C)CC(O)CC(C)C
inactive: all assays above

c1ccc2cnncc2c1
not listed: [18]
inactive: all other assays above

Nc1ccccc1S(=O)(=O)O
not listed: [18] | [20]
inactive: all other assays above

[Cl][In]([Cl])[Cl]
active: [2] 3.44 µM
not listed: [9] | [10] | [11] | [13] | [16] | [18]
inactive: all other assays above

CNC(=O)[C@H]1O[C@@H](n2cnc3c(NCc4cc(Cl)ccc4OCc4cc(C)no4)ncnc32)[C@H](O)[C@@H]1N
not listed: [18]
inactive: all other assays above

CC(C#N)(CCC(=O)O)N=NC(C)(C#N)CCC(=O)O (centres undefined)
not listed: [19]
inactive: all other assays above

O=C(O)c1cccnc1C(=O)O
inactive: all assays above
